Reference: PubChem BioAssay (EPA / NIEHS)
Inconclusive results are not listed. Activity calls are given as the source filed them. The calls were made as follows, unless noted: active = hit-call score of the fitted dose curve at least 0.9, where 1 is the maximum; inactive = score below 0.9.

What was measured:
[1] = CCTE_Harrill_HTTr_Viability_MCF7: CCTE's 6-hour Cell Viability Assessment for the High-Throughput Transcriptomics (HTTr) Platform, in MCF-7 cells cultured in DMEM + 10% fetal bovine serum, Harrill Lab (AID 2284010)
In short: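 PI exclusion, high-content imaging; 8-pt dilution series, 6 h exposure; bidirectional fit vs DMSO (neg. ctrl/baseline); gain of signal = loss of membrane integrity.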

[2] = CCTE_Harrill_HTTr_Apoptosis_MCF7: CCTE's 6-hour Apoptosis Assessment for the High-Throughput Transcriptomics (HTTr) Platform, in MCF-7 cells cultured in DMEM + 10% fetal bovine serum, Harrill Lab (AID 2284011)
In short: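 Apoptosis in MCF-7 cells grown in DMEM with 10% fetal bovine serum was scored after a six hour exposure by high content imaging of caspase-3/7 activation (CellEvent Caspase 3/7 Green), with DMSO serving as negative control and baseline.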

[3] = CCTE_Harrill_HTTr_CellCount_MCF7: CCTE's Cell Proliferation Assessment for the High-Throughput Transcriptomics (HTTr) Platform, Harrill Lab (AID 2284012; active = hit-call score of the fitted dose curve at least 0.9, where 1 is the maximum;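 also: count of Hoechst-stained nuclei per well by high-content imaging in MCF-7 cells; cells exposed to compound for six hours; intended direction is loss of nuclei count meaning fewer cells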)
In short: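 Readout: Hoechst nuclear count by high-content imaging. MCF-7, 8-point dilution series, 6 h exposure. Bidirectional fit vs DMSO baseline.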

SMILES | outcome [1] | outcome [2] | outcome [3]
CCOC(=O)C1=NOC(c2ccccc2)(c2ccccc2)C1 | inactive | inactive | inactive
Fc1ccc(Br)cc1 | inactive | inactive | inactive
CC(C)CO | inactive | inactive | –
CCCCCCCCCCCCC | inactive | inactive | –
Clc1cc(Cl)c(Cl)c(Cl)c1Cl | inactive | inactive | –
Cn1ccnc1 | inactive | inactive | –
Oc1c(Cl)cc(Cl)c(Cl)c1Cl | inactive | inactive | –
N#Cc1ccc(C2CCCc3cncn32)cc1 (stereo not drawn) | inactive | inactive | inactive
C=C(C)C1CC=C(C)CC1 (stereo not drawn) | inactive | inactive | inactive
C1CCSC1 | inactive | inactive | –
COC(Cc1ccccc1)OC | inactive | inactive | –
Cc1c[nH]c(=O)[nH]c1=O | inactive | inactive | –
C=Cc1ccc(OC(C)=O)cc1 | inactive | inactive | –
COC(=O)C=Cc1ccccc1 | inactive | inactive | inactive
CCOC(=O)/C=C\C(=O)OCC | inactive | inactive | –
CCCCCC(=O)OCC | inactive | inactive | –
CC(=O)OC/C=C(/C)CCC=C(C)C | inactive | inactive | –
c1ccc2cnccc2c1 | inactive | inactive | inactive

SMILES | outcome [1] | outcome [2] | outcome [3]
O=C(OCc1ccccc1)c1ccc(O)cc1 | inactive | inactive | inactive
O=C(O)CCC(=O)O | inactive | inactive | inactive
CCCCCCC=O | inactive | inactive | inactive
C=C[C@@]1(C)CC(=O)[C@]2(O)[C@@]3(C)[C@@H](O)CCC(C)(C)[C@@H]3[C@H](O)[C@H](OC(C)=O)[C@@]2(C)O1 | inactive | inactive | inactive
CCCCC/C=C\C/C=C\CCCCCCCC(=O)O | inactive | inactive | inactive
Cc1noc(NS(=O)(=O)c2ccc(N)cc2)c1C | inactive | inactive | inactive
CC(C=O)c1ccccc1 (stereo not drawn) | inactive | inactive | inactive
CC(=O)c1ccc(S(=O)(=O)NC(=O)NC2CCCCC2)cc1 | inactive | inactive | inactive
CC(C)OC(=O)c1ccccc1 | inactive | inactive | inactive
O=C(O[C@@H]1Cc2c(O)cc(O)cc2O[C@@H]1c1cc(O)c(O)c(O)c1)c1cc(O)c(O)c(O)c1 | inactive | inactive | inactive
CCCCC1C(=O)N(c2ccccc2)N(c2ccccc2)C1=O | inactive | inactive | inactive
CC(=O)OCCc1ccccc1 | inactive | inactive | inactive
CC(=O)c1ccccc1O | inactive | inactive | inactive
CC1=CCC(C(C)C)C=C1 (stereo not drawn) | inactive | inactive | inactive
C=C(C)[C@@H]1CC=C(C)CC1 | inactive | inactive | inactive
CCCc1ccc(O)c(OC)c1 | inactive | inactive | inactive
CC(=O)OCC=C(C)C | inactive | inactive | inactive
